From PubChem BioAssay
Most compounds without a hit are left out; they make up all but 2.4% or so of the library.
Pol kappa inh-1: DNA polymerase kappa (human) inhibition; Q9UBT6; purified Pol kappa, fluorescent DNA synthesis assay, 10 min; Potency, µM (titrated, usually from 107 µM), usual class: inhibitors; actives 0.53% (n = 400,000); AID 588579
Target sequence (Q9UBT6 whole entry, looked up): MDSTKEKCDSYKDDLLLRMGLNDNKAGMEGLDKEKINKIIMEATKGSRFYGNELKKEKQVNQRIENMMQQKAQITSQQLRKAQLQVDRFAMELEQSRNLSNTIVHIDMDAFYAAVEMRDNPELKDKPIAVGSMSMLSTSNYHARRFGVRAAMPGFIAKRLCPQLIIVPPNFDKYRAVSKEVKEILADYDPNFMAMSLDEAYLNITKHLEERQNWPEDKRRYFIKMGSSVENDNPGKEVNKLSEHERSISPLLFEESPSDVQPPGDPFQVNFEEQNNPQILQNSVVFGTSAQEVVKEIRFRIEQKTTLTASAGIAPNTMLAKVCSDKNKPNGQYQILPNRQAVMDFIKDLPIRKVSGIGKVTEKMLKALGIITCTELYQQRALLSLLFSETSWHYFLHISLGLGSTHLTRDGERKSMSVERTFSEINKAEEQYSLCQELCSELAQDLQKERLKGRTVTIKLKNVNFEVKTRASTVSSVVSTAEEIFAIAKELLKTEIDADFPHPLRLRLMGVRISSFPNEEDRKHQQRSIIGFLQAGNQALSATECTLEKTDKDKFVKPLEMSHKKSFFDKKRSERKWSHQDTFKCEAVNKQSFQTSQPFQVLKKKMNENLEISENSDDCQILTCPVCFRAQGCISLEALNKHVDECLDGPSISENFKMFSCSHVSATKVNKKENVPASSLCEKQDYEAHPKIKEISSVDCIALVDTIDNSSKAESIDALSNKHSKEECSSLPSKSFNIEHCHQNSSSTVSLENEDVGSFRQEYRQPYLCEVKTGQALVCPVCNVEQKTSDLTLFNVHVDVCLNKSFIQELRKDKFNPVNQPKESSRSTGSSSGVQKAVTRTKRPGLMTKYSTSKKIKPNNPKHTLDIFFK
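Activity was followed as the change in fluorescence between reads at 0 and 10 min after starting the reaction with 50 nM substrate. Beforehand, 10 nM polymerase had been preincubated with compound for 15 min at room temperature.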
Pol eta inh-1: DNA polymerase eta (human) inhibition; Q9Y253; recombinant Pol eta, fluorescent DNA replication assay; Potency, µM (highest dose often 114 µM), hits mostly inhibitors; actives 1.2% (n = 390,000); AID 588591
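Pol eta at 10 nM preincubated with compounds 15 min at room temperature; reaction started with fluorescent substrate (50 nM final) and read kinetically at 0 and 10 min.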
TDP1 inh: blocks human tyrosyl-DNA phosphodiesterase 1; recombinant TDP1, AlphaScreen DNA substrate cleavage; Potency, µM (highest dose often 130 µM), actives largely listed as inhibitors; actives 0.28% (n = 350,000); AID 485290; note: nearly all actives have a fitted effect of over 40% in size
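AlphaScreen read-out: signal falls as enzyme removes the 3' tyrosine-FITC from a 5'-biotinylated DNA oligo (15 nM, 5 min, RT). Enzyme was E. coli-made recombinant Tdp1 at 1 nM, exposed to compound for 15 min beforehand; beads 10 ug/ml, 10 min.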
POLB inh: DNA polymerase beta (human) inhibition. P06746. Pol beta primer extension/strand displacement, fluorescence kinetic. Potency, µM (highest dose often 114 µM), hits mostly inhibitors. actives 1.3% (n = 340,000). AID 485314
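Values derive from four-parameter Hill fits of normalized kinetic data: reads at 0 and 10 min following addition of 50 nM substrate to 10 nM Pol beta preincubated 15 min with compound.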
POLI inh: blocks human DNA polymerase iota activity; Q9UNA4; Pol iota fluorescent replication assay, 10 min; Potency, µM (titrated, usually from 115 µM), actives largely listed as inhibitors; actives 1% (n = 390,000); AID 588590
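Pol iota at 10 nM preincubated 15 min with compounds at room temperature; reaction started with fluorescent substrate, 50 nM final. Fluorescence read kinetically at 0 and 10 min; buffer-only wells as negative control.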
GALK inh confirm: confirmation of human galactokinase (GALK) inhibitors; shares compounds with Pol eta inh-1; purified GALK, Kinase-Glo ATP depletion luminescence; Potency, µM (highest dose often 115 µM), most hits filed as inhibitors; actives 70% (n = 150)
GALK redox cs: redox cycling activity in phenol red-HRP assay; shares compounds with Pol eta inh-1; Phenol red-HRP H2O2 redox cycling, absorbance 600 nm; Potency, µM (series often up to 115 µM), hits mostly inhibitors; actives 40% (n = 150); AID 2035
HEK293 tox: reduces HEK-293 cell viability in GALK counter-screen. shares compounds with Pol eta inh-1. HEK-293 viability, ATP luminescence (CellTiter-Glo), 24/48 h. Potency, µM (doses to about 46.1 µM), hits mostly inhibitors. actives 10% (n = 170). AID 2547
Pol kappa inh-2: Pol kappa (human) inhibition, cherry-pick confirmation; shares compounds with Pol eta inh-1; purified Pol-kappa, fluorescent strand-displacement substrate; Potency, µM, hits mostly inhibitors; actives 76% (n = 920); AID 720501
Pol eta inh-2: confirmation of human DNA polymerase eta inhibitors | Pol eta primer extension, TAMRA/BHQ fluorescence, 10 min | actives 64% (n = 2,600) | AID 720502 | Potency, µM, most hits filed as inhibitors | shares compounds with Pol eta inh-1
Numbers stand for hits; 0 = inactive; ? = inconclusive; - = not tested or not shown; [ ] = another dose, or the depositor's remark. Calls come from the whole dose curve; as a rule, active = well fitted curve in the direction sought with a large enough effect; inconclusive = small, poorly fitted or top-dose-only effect, or another doubt; inactive = no such curve, though single readings can be large; an effect the other way counts as inactive or inconclusive.

SMILES	Pol kappa inh-1	Pol eta inh-1	TDP1 inh	POLB inh	POLI inh	Pol eta inh-2	others
O=c1[nH]c2ccc(S(=O)(=O)N3CCN(S(=O)(=O)c4c(F)cccc4F)CC3)cc2[nH]c1=O	-	-	45µM	-	-	-	Pol kappa inh-2=53
COc1cc(/C=C2/C(C)=C(C#N)c3nc(N)c(C#N)c(C)c32)ccc1OCC(=O)O	89.1µM	17.8µM	0	?	?	30.1
O=C(NN1C(=O)/C(=C/C=C/c2ccccc2)SC1=S)c1ccncc1	0	0	0	0	?	-
O=C(O)c1ccc(CNc2ccccc2C(=O)O)cc1	?	?	0	11.2µM	?	?
Cc1ccc(-c2nc3ncccc3o2)cc1NC(=O)c1ccc([N+](=O)[O-])o1	0	0	0	0	0	-
CCOc1ccc(C(=O)c2cn(CC(=O)Nc3cc(OC)cc(OC)c3)c3ccc(F)cc3c2=O)cc1	0	?	0	14µM	?	-	Pol kappa inh-2=?
O=S1(=O)N=C(Oc2ccc(C(F)(F)F)cc2)c2ccccc21	-	-	0	-	-	-
COc1cc(Cl)cc(C2NC(=O)NC(C)=C2C(C)=O)c1OCC(=O)O (stereo not drawn)	?	25.1µM	0	15.8µM	?	?
Cc1nc(CNS(=O)(=O)c2ccc3c(c2)CCCC3)cs1	0	0	0	0	0	-
NS(=O)(=O)c1cccc(NC(=O)CSc2ncnc3ccccc23)c1	0	0	-	0	0	-
Cc1ccc(NS(=O)(=O)c2ccc(N3CCCC3=O)cc2)cc1C	-	-	0	-	-	-
Cc1cc(O)c(Oc2cc(C)cc(O)c2O)c(O)c1	22.4µM	22.4µM	0	3.55µM	39.8µM	37.9
O=S(=O)(c1ccc2c(Cl)cccc2c1)N1CCN(c2nc(-c3cccs3)nc3ccccc23)CC1	0	-	0	-	0	-
CC(=O)n1cc(N(C(=O)CCl)c2ccc(Cl)cc2)c2ccccc21	0	28µM	-	0	?	?
O=C(NNc1cc(N2CCOCC2)nc(N2CCOCC2)n1)c1ccc([N+](=O)[O-])cc1	0	89.1µM	0	0	6.31µM	-	GALK inh confirm=23.7µM;GALK redox cs=4.21µM;HEK293 tox=0
N#C/C(=C\c1ccc(O)c(O)c1)C(=O)NCCCCc1ccccc1	?	-	0	-	-	-
CCOc1cccc(=O)c2c(C)n(-c3ccc(C(=O)O)cc3)c(C)c12	?	28µM	-	22µM	?	27
Cc1ccc(C(=O)/C=C/c2cc(Br)cc(Br)c2O)o1	0	50.1µM	-	?	?	?
CCOc1ccc(/C=c2\sc3nc(-c4ccco4)nn3c2=O)cc1OCC	?	14.1µM	0	0	?	?
Cc1ccc(C)n1NC(=O)c1ccco1	0	0	0	?	?	-
O=C(C[n+]1ccccc1Cl)c1ccc2ccccc2c1	0	-	-	-	0	-
O=S(=O)(c1ccc2ccccc2c1)N1CCN(S(=O)(=O)c2c(F)cccc2F)CC1	0	0	0	-	0	-
O=C(O)c1cccc(NS(=O)(=O)c2ccc(-c3ccc(S(=O)(=O)Nc4cccc(C(=O)O)c4)cc3)cc2)c1	50µM	?	0	?	?	?	Pol kappa inh-2=21
CCOc1ccccc1NC(=O)C(C)Sc1nc(-c2ccccc2)c(C#N)c(=O)[nH]1 (stereo not drawn)	0	0	0	0	0	-
COc1cc(NCc2ccccc2)c2ncn(C(C)C)c2c1	0	0	0	-	0	-
SMILES	Pol kappa inh-1	Pol eta inh-1	TDP1 inh	POLB inh	POLI inh	Pol eta inh-2	others
CCCN1CNc2c(c(=O)[nH]c(=S)n2CCc2c(OC)cccc2OC)C1	0	-	0	-	0	-
CCCN1CNc2c(c(=O)[nH]c(=S)n2CCc2cccc(C)c2C)C1	0	-	0	-	0	-
O=C(O)c1cccc(-c2ccc(/C=N/Nc3nn[nH]n3)o2)c1	?	?	0	?	0	67.5
CCCOc1ccc(CNC(=O)Cc2cccs2)cc1	0	0	-	?	0	-
COc1ccc(S(=O)(=O)Nc2ccc3c(c2)CCCN3S(=O)(=O)c2ccc(C)cc2)cc1F	0	0	0	0	0	-
Cc1ccc(Cl)cc1N1CCN(C(=O)CCS(=O)(=O)c2ccc3c(c2)oc(=O)n3C)CC1	0	0	0	0	?	-
O=C(NCCCN1CCN(c2ccccc2F)CC1)c1nnc(Cc2ccc(Cl)cc2Cl)o1	0	0	0	0	0	-
O=C(COC(=O)c1ccc([N+](=O)[O-])s1)NCc1ccc(F)cc1	0	79.4µM	0	?	?	?
COc1ccc2occ(CC(=O)Nc3ccc(S(=O)(=O)Nc4nccc(C)n4)cc3)c2c1	?	79µM	0	?	?	?	Pol kappa inh-2=47
Cc1ccc(N2NC(=O)/C(=C/c3ccc(-c4ccc(Cl)c(C(=O)O)c4)o3)C2=O)cc1	?	22.4µM	0	31.6µM	?	60.1
C#CCOc1ccc(/C=C2/C(=O)N(c3cccc(C(=O)O)c3)N=C2C)cc1OC	0	50µM	-	0	2µM	?
Brc1ccc(C2=N[C@@H](Cc3ccccc3)CO2)cc1	0	-	0	-	-	-
Cc1ccc(CNC(=O)c2c[nH]n3c(=O)c(Cc4ccc(Cl)cc4)c(C)nc23)cc1	0	?	0	?	0	-
O=C(O)c1cccc(Sc2ccc(Br)cc2C(=O)O)c1	0	0	0	-	0	-
COc1cc(/C=C2\Oc3cc(O)ccc3C2=O)ccc1O	0	0	-	?	?	-
COc1ccc(N2C(=O)C(CC(=O)Nc3ccccc3)N(CCC3=CCCCC3)C2=O)cc1 (stereo not drawn)	0	0	0	?	0	-
CCCSC1=N/C(=C\c2ccc([N+](=O)[O-])o2)C(=O)S1	20µM	?	?	2.82µM	?	75.7
O=S(=O)(c1ccc2c(c1)OCO2)N1CCN(S(=O)(=O)c2c(F)cccc2F)CC1	-	-	0	-	-	-
CC(C(=O)NC1C(=O)N2C(C(=O)O)=C(CSc3nnnn3C)CSC12)n1cc(Br)cn1 (stereo not drawn)	?	32µM	0	18µM	?	?
CC(C)c1ccc2[nH]c3nc(SCC(=O)NC4CC4)nnc3c2c1	0	0	0	0	?	-
